Only some compounds are listed: those with a hit (about 2% of all), similar ones and a draw of the others.
KDM4E inh – blocks human JMJD2E demethylase activity. B2RXH2. JMJD2E catalytic domain, FDH-coupled NADH fluorescence (FDH is formaldehyde dehydrogenase). Potency, µM (series often up to 57.1 µM), for the others: top-dose activity change, negative = inhibition, usual class: inhibitors. 1.6% of 230,000 active; active = well fitted inhibition curve with a large enough effect, not every such curve was filed as active; inconclusive = small, poorly fitted or top-dose-only effect, or another doubt; inactive = no such curve, though single readings can be large or run the other way;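 note: potency is the fitted concentration of half-maximal effect; 0% = wells with enzyme and -100% = buffer wells without enzyme; nearly all actives have a fitted effect of over 50% in size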
Target sequence (B2RXH2 1-337 limits assumed): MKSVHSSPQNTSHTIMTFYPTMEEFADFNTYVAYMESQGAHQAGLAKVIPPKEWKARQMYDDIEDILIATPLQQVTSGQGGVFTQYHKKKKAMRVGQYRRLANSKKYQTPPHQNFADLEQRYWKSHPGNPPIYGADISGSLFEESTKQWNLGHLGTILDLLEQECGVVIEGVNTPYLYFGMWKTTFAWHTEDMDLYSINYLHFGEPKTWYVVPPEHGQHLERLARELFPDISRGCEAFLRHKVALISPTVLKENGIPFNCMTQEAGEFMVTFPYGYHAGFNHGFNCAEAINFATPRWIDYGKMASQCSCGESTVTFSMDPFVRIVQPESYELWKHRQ
HTT ATP protect – cytoprotection in Huntington HTT-Q103 PC12 cell model. PC12 HTT-Q103 induced, cytoprotection, ATP luminescence, 40 h. Potency, µM (series often up to 56.4 µM), inactives show cytoprotection (ATP increase), usual class: activators. 0.14% of 230,000 active; note: potency is the fitted concentration of half-maximal effect; % of control where 0% means no effect; nearly all actives have a fitted effect of over 45% in size
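Compounds added alongside 100 nM tebufenozide, which induces toxic Q103 huntingtin exon 1-GFP in stable PC12 cells; surviving cells quantified by luminescent ATP measurement. Medium: phenol red-free DMEM, 5% equine and 5% calf serum.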
TRb SRC2 PPI – TRbeta-SRC2 interaction inhibition. 0.065% of 280,000 active. P10828. TRbeta-SRC2 peptide binding, fluorescence polarization; receptor liganded with 1 µM T3. AID 1469. Potency, µM (series often up to 106 µM), without a hit: at the top dose activity change, negative = inhibition, usual class: inhibitors;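 note: potency is the fitted concentration of half-maximal effect; plate controls were bound peptide for no effect and peptide without receptor for full effect; nearly all actives have a fitted effect of over 50% in size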
Target sequence (P10828 whole entry, looked up): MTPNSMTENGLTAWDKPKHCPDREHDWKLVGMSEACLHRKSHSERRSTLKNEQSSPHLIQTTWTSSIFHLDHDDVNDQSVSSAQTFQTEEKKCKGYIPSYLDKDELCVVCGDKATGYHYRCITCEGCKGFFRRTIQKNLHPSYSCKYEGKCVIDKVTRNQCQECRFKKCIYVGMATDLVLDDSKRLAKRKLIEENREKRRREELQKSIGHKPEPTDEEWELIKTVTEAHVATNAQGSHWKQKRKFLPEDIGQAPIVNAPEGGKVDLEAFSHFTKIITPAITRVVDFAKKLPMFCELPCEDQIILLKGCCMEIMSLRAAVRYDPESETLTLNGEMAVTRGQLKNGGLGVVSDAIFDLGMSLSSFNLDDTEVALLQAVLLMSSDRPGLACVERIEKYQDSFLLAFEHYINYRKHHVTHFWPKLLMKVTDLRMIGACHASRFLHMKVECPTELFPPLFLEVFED
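Decrease in fluorescence polarization of 20 nM Texas Red SRC2 coactivator peptide flagged inhibition of its binding to 0.6 uM TRb LBD; 1 uM T3 included, incubation 5 hr, ex 555/em 632 nm.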
FBPA coupling cs – counter-screen for Giardia aldolase inhibitors: coupling enzyme system; coupling enzyme system counterscreen, AmpLite Red fluorescence; activity change, negative = inhibition, % at 58.2 µM, hits read low; 0.67% of 290,000 active; AID 2472; in the data active = activity change below about -30%; note: % is set by controls: 0 for no effect and ±100 for the full control effect
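Coupling enzymes only (glyceraldehyde-3-phosphate) + compound, at 57.5 uM final, 10 min RT; add substrate/coupling/AmpLite Red mix, 20 min RT; fluorescence ex 525/em 598 nm. Actives flag coupling-system interference.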
HTT aggregate – inhibitors of mutant huntingtin aggregate formation in PC12 cells; PC12 HttQ103-GFP aggregates, Acumen cytometry, 40 h; Potency, µM (doses to about 46.1 µM), for inactives: at the highest dose activity change, negative = inhibition, actives largely listed as inhibitors; 1.1% of 220,000 active; AID 1688; note: potency is the fitted concentration of half-maximal effect; % is set by controls: 0 for no effect and ±100 for the full control effect; nearly all actives have a fitted effect of over 60% in size
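Inducible Q103 Huntingtin exon 1–GFP PC12 line, 1500 cells/well in phenol red free DMEM with 5% equine and 5% calf serum. Tebufenozide 100 nM induced expression; compounds titrated; aggregates quantified by cytometry.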
TR SRC2 fluor cs – alters Texas Red total fluorescence, flagging assay interference; 0.29% of 280,000 active; Potency, µM (series often up to 106 µM), inactives show at the top dose fluorescence change, negative = quenching; TRb/SRC2 Texas Red total fluorescence interference; active = well fitted curve in either direction with a large enough effect; inconclusive = small, poorly fitted or top-dose-only effect; note: potency is the fitted concentration of half-maximal effect; % is set by controls: 0 for no effect and ±100 for the full control effect
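Human TRb ligand-binding domain at 0.6 uM with 20 nM Texas Red SRC2 peptide in Tris buffer containing 1 uM T3 and 5% DMSO, incubated with compound 5 h at ambient temperature. Total fluorescence (555/632 nm) calculated as parallel + 2 × perpendicular.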
Starred values were filed as active, the others as inactive; ? = inconclusive; / = no result shown; [ ] = another dose, or the depositor's remark. Unless noted, calls come from the whole dose curve; as a rule, active = well fitted curve in the direction sought with a large enough effect; inconclusive = small, poorly fitted or top-dose-only effect, or another doubt; inactive = no such curve, though single readings can be large; an effect the other way counts as inactive or inconclusive.

SMILES | KDM4E inh | HTT ATP protect | TRb SRC2 PPI | FBPA coupling cs | HTT aggregate | TR SRC2 fluor cs
Cc1ccc(C(=O)N2CCc3cc(CNC(=O)CCc4ccccc4)ccc32)cc1 | / | / | -12% | / | / | ?
Cc1ccc2cc(C(c3nnnn3CC3CCCO3)N3CCCC4(CCCCC4)C3)c(=O)[nH]c2c1 (centres undefined) | / | -6%[10 µM] | / | / | / | /
CCOc1ccc(C(c2c(O)cc(C)n(CCOC)c2=O)N2CCN(c3ccc(F)cc3)CC2)cc1 (centres undefined) | / | / | 8% | / | / | 0%
CCCCNc1nc(Oc2ccc(=O)n(C)n2)nc(N(C)C)n1 | / | / | -1% | / | / | -1%
Cc1cccc(NC(=O)CCn2cnnn2)c1C | / | / | 0% | / | / | -3%
CCCc1nc2ccccc2c(=O)n1/N=C/c1ccc(O)cc1O | 32µM* | -27%[0.074 µM] | 19% | 3 | -9%[9.22 µM] | 0%
COc1ccc2ccc3c(c2c1)N=C[C@]1(O3)N(C)c2ccccc2C1(C)C | 11µM* | -57% | ? | -67* | ? | ?
COCCn1c(=O)[nH]c2cc(C(=O)N3CCN(c4ccccc4F)CC3)ccc2c1=O | / | / | / | 7 | / | /
COC(=O)[C@@]1(Cc2ccc(OC)cc2)[C@H]2c3cc(C(=O)N4CCCC4)n(CCc4c[nH]c5ccc(OC)cc45)c3C[C@H]2CN1C(=O)c1ccccc1 | -19% | 8% | 4% | -2 | / | -1%
COc1ccc(-c2cc(CNC(=O)CCl)on2)cc1 | -3% | -41% | -7% | 3 | 18µM* | -1%
NC(=O)C1(N2CCCCC2)CCN(C(=O)Nc2ccccc2C(F)(F)F)CC1 | -1% | 12%[10 µM] | 5% | -35* | 10% | -6%
CC(C)COC(=O)c1ccc2c(c1O)C(=O)c1ccccc1C2=O | 2% | -9% | -9% | -41* | ? | -3%
c1cc(C(c2nnnn2C2CCCC2)N2CCOCC2)ccn1 (centres undefined) | ? | -10% | -1% | -1 | -4% | 3%
CCCCC1(Cc2ccc([N+](=O)[O-])cc2)C(=O)N(c2ccccc2)N(c2ccccc2)C1=O | 3% | 25%[10 µM] | -6% | -3 | 10µM* | 1%
Cc1cc2nnc(SCC(=O)Nc3ccc(F)c(Cl)c3)n2c2ccccc12 | / | / | 10% | / | / | -2%
COc1ccc(NC(=O)CCl)cn1 | ? | -13%[10 µM] | -1% | -40* | 13%[9.22 µM] | 2%
O=c1c(-c2ccc([N+](=O)[O-])cc2)coc2c(O)c(O)ccc12 | 14µM* | -20%[10 µM] | 0% | -6 | -10%[9.22 µM] | -4%
COc1ccc(O[C@H]2C=C[C@@H](c3ccccc3)O[C@H]2COC(=O)CC/C(C)=N/OCC[C@@H]2C=C[C@H](OC(C)=O)[C@H](COC(C)=O)O2)cc1 | / | -17%[10 µM] | 0%[11.2 µM] | -2 | / | -2%[11.2 µM]
Cc1ccc(CC(Cc2nc3ccccc3[nH]2)c2nc3ccccc3[nH]2)cc1 (centres undefined) | 7% | -14%[1.9 µM] | -5% | 6 | / | 0%
CC(=O)C1(O)Cc2c(O)c3c(c(O)c2C(OC2CC(N)C(O)C(C)O2)C1)C(=O)c1c(O)cccc1C3=O (centres undefined) | / | -24% | 25µM* | / | 1µM* | 45µM*[fluorescent]
C=CCNc1nc2c(c(=O)n(C)c(=O)n2C)n1CC | 3% | -28% | 11% | 0 | 13µM* | -5%
COc1ccc(NS(=O)(=O)c2cccc3cccnc23)cc1 | -6% | -20%[10 µM] | 6% | 3 | 13µM* | -3%
Cc1ccc(Nc2cc(C)c3c(O)cccc3n2)cc1C | ? | -10%[10 µM] | -7% | -37* | -9%[9.22 µM] | -1%
Cc1ccc(C)c(S(=O)(=O)c2nnn3c2nc(NC2CCCCC2)c2sccc23)c1 | / | / | -2% | / | / | -4%
CCOC(=O)C1CCN(Cc2ccc(O)c3ncccc23)CC1 | 8.9µM* | -35% | -8% | -8 | -8% | -5%
SMILES | KDM4E inh | HTT ATP protect | TRb SRC2 PPI | FBPA coupling cs | HTT aggregate | TR SRC2 fluor cs
CCOC(=O)COc1ccc2c(C#N)c3ccccn3c2c1 | 5% | -9% | -2% | -60* | 2%[9.22 µM] | -1%
Cc1c(Cc2ccccc2)c(=O)oc2cc(O)ccc12 | ? | 4%[10 µM] | 8% | 15 | -1%[9.22 µM] | -1%
COc1ccc(CNC(=O)c2ccc3nc(CCc4ccccc4)oc3c2)c(OC)c1 | / | / | 7% | / | / | 3%
O=C(/C=C\c1ccc(-c2cccc([N+](=O)[O-])c2)o1)N1CCOCC1 | 16µM* | 3%[10 µM] | -6% | 2 | 1%[9.22 µM] | -1%
O=C(NCc1ccc2[nH]c3c(c2c1)CCCC3)N1CCOCC1 | ? | 4% | -7% | -53* | 7% | 7%
O=c1cc(-c2ccccc2)oc2cc(O)c(O)cc12 | 28µM* | -300% | -5% | 1 | / | -6%
C/C(=N\Nc1nc(C)cc(C)n1)c1ccc(N2CCOCC2)cc1 | 15% | 3%[10 µM] | -3% | 1 | 11µM* | -3%
COc1ccc(OC)c(C2CC(=O)Nc3c2c(=O)[nH]c2nc4ccccc4n32)c1 (centres undefined) | / | / | 5% | / | / | 5%
CCn1c(C)nc2cc(C(=O)N/N=C/c3ccc(O)c(O)c3O)ccc21 | -3% | -26% | -6% | -53* | 12%[9.22 µM] | ?
CCn1c(SCC(=O)OC2CCCCC2)nc2ccccc2c1=O | -3% | -3%[10 µM] | -18% | 6 | 0.63µM* | 2%
Cc1cc(=O)oc2c(O)c(O)ccc12 | 2.2µM* | / | 0% | -36* | / | -17%
COc1cc2c(cc1CC=C(C)C)C(=O)C[C@@H](c1ccc(O)cc1)O2 | / | / | 3% | 1 | / | -1%
Cc1nnsc1C(=O)N/N=C/c1ccccc1 | 2% | 13%[10 µM] | 6% | 2 | -2% | -23%
COc1ccc(C/C(O)=C(\C#N)c2nc3ccccc3s2)cc1 | 0% | 6%[10 µM] | -4% | 20 | 13µM* | -7%
Cc1ccc(C)c(NC(=S)NCCSc2ccc(Cl)cc2)c1 | 6% | 0%[0.074 µM] | 5% | -2 | -14% | 1%
CCN(CC)S(=O)(=O)c1ccc(/C=C/C(=O)OCC(=O)Nc2ccc(S(N)(=O)=O)cc2)cc1 | -6% | 0%[10 µM] | 10% | -46* | 24% | -10%
O=C(c1ccc(-c2ccc(Cl)cc2)o1)N1CCN(c2ccc([N+](=O)[O-])cc2Cl)CC1 | -2% | 3%[10 µM] | 2% | 0 | 7.1µM* | -3%
COCCn1c(=O)c(C)nc2cnc(N3CCN(C)CC3)nc21 | / | ? | / | 1 | / | /
Cc1cc(N/N=C/c2ccc(O)c(C)c2O)nc(-c2ccccc2O)n1 | 25µM* | 25%[10 µM] | 12% | -1 | 16µM* | ?
Cc1cc(C(=O)CSc2nc3ccc(Cl)cc3[nH]2)c(C)n1CC1CCCO1 (centres undefined) | 1% | -130% | -13% | 1 | 3.2µM* | -1%
